Laboratory results from PubChem BioAssay AID1159580 (chemical genetic matrix, 2015).
Values joined by “and” are separate entries in the source; they are usually repeats but may differ in a detail not shown here. Identical values can stand only once. Hit rate of the full screen: of about 5,500 compounds, about 2,000 (36%) were called active. Roughly 18% stayed inconclusive and do not appear here. No stated cut-off is given here; in the data, active means normalized growth mostly below about 0.91 (no sharp cut-off); inconclusive means no clear call, values can overlap the other calls; inactive means mostly above about 0.92. Some of the results follow.

Test: chemical genetic growth profiling, strain panel (AID 1159580);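 further: tested at 20 µM; growth read once vehicle control cultures reached saturation at 30 °C; 1 = growth at the plate median or of vehicle wells; lower values mean less growth of the strain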
Conditions: S. cerevisiae deletion strains, growth OD

Measured: normalized growth

Cc1ccc(N(CC2=NCCN2)c2cccc(O)c2)cc1
active: locus YJR043C, strain POL32, active compounds read low 0.85
inactive: locus YAL013W, strain DEP1, active compounds read low 0.994 and 0.986 | locus YAL021C, strain ccr4, active compounds read low 1.01 | locus YAL026C, strain drs2, active compounds read low 1.02 | locus YAL030W, strain snc1, active compounds read low 1.02 | locus YAL040C, strain CLN3, active compounds read low 1.01 | locus YBL061C, strain skt5, active compounds read low 0.998 | locus YBR009C, strain hhf1, active compounds read low 1.02 | locus YBR021W, strain FUR4, active compounds read low 0.991 | locus YBR023C, strain chs3, active compounds read low 1.02 | locus YBR171W, strain sec66, active compounds read low 1.01 | locus YBR229C, strain ROT2, active compounds read low 1 | locus YBR231C, strain swc5, active compounds read low 1.01 | locus YBR279W, strain paf1, active compounds read low 1.01 | locus YCL011C, strain gbp2, active compounds read low 1.02 | locus YCL016C, strain dcc1, active compounds read low 0.998 | locus YCL029C, strain bik1, active compounds read low 1.01 | locus YCL061C, strain MRC1 (second series), active compounds read low 0.992 | locus YCL069W, strain vba3, active compounds read low 1.02 | locus YCR088W, strain abp1, active compounds read low 1.01 | locus YDL005C, strain med2, active compounds read low 1.02 | locus YDL035C, strain GPR1, active compounds read low 0.985 | locus YDL040C, strain nat1, active compounds read low 1.01 | locus YDL074C, strain BRE1, active compounds read low 0.908 | locus YDL101C, strain DUN1, active compounds read low 0.983 | locus YDL134C, strain PPH21, active compounds read low 0.994 | locus YDL185W, strain tfp1, active compounds read low 1.02 | locus YDL192W, strain arf1, active compounds read low 1.01 | locus YDR001C, strain nth1, active compounds read low 1.01 | locus YDR069C, strain doa4, active compounds read low 0.998 | locus YDR101C, strain arx1, active compounds read low 0.985 | locus YDR137W, strain rgp1, active compounds read low 1.02 | locus YDR150W, strain NUM1, active compounds read low 1.01 | locus YDR159W, strain sac3, active compounds read low 1 | locus YDR162C, strain NBP2, active compounds read low 0.976 | locus YDR195W, strain ref2 1.02 | locus YDR297W, strain sur2, active compounds read low 1.02 | locus YDR318W, strain mcm21, active compounds read low 0.991 | locus YDR334W, strain swr1, active compounds read low 1.04 | locus YDR335W, strain msn5, active compounds read low 1.03 | locus YDR363W, strain ESC2, active compounds read low 1.06 | locus YDR388W, active compounds read low 1.01 | locus YDR392W, strain spt3, active compounds read low 0.95 | locus YDR502C, strain sam2, active compounds read low 0.977 | locus YEL003W, strain gim4, active compounds read low 1.03 | locus YEL037C, strain rad23, active compounds read low 1.03 | locus YEL061C, strain CIN8 (second series), active compounds read low 1.02 | locus YEL061C, strain CIN8, active compounds read low 1.04 | locus YER002W, strain NOP16, active compounds read low 1.01 | locus YER015W, strain faa2, active compounds read low 1.02 | locus YER016W, strain bim1, active compounds read low 1.02 | locus YER110C, active compounds read low 1.03 | locus YER111C, strain swi4, active compounds read low 1.02 | locus YER155C, strain BEM2 (second series), active compounds read low 0.929 | locus YER155C, strain BEM2, active compounds read low 1.01 | locus YER167W, strain BCK2, active compounds read low 0.972 | locus YFR010W, strain ubp6, active compounds read low 1.02 | locus YGL078C, strain dbp3, active compounds read low 0.995 | locus YGL086W, strain mad1, active compounds read low 1.02 | locus YGL167C, strain pmr1, active compounds read low 1.02 | locus YGL173C, strain kem1, active compounds read low 1.01 | locus YGL227W, strain vid30, active compounds read low 1.03 | locus YGL240W, strain doc1, active compounds read low 0.972 | locus YGL248W, strain PDE1, active compounds read low 0.997 | locus YGL253W, strain hxk2, active compounds read low 1.02 | locus YGR078C, strain PAC10, active compounds read low 0.972 and 1.01 | locus YGR135W, strain pre9, active compounds read low 0.976 | locus YGR229C, strain SMI1, active compounds read low 0.912 and 0.979 | locus YGR252W, strain gcn5, active compounds read low 0.926 | locus YHR013C, strain ard1, active compounds read low 1 | locus YHR027C, strain rpn1, active compounds read low 1.01 | locus YHR030C, strain SLT2, active compounds read low 1.01 and 1.04 | locus YHR079C, strain IRE1 (second series), active compounds read low 0.99 | locus YHR079C, strain IRE1, active compounds read low 1.05 | locus YHR094C, strain hxt1, active compounds read low 1 | locus YHR129C, strain ARP1, active compounds read low 0.984 | locus YHR142W, strain chs7, active compounds read low 1.02 | locus YHR200W, strain rpn10, active compounds read low 1 | locus YIL066C, strain RNR3, active compounds read low 1.01 | locus YIL073C, strain SPO22, active compounds read low 1.1 | locus YIL125W, strain kgd1, active compounds read low 0.993 | locus YIR030C, strain dcg1, active compounds read low 1.01 | locus YJL092W, strain hpr5, active compounds read low 1.02 | locus YJL095W, strain BCK1 (second series), active compounds read low 1.01 | locus YJL095W, strain BCK1, active compounds read low 0.905 and 1.04 | locus YJL115W, strain asf1, active compounds read low 1.03 | locus YJL129C, strain trk1, active compounds read low 1.02 | locus YJL134W, strain LCB3, active compounds read low 1.01 | locus YJL154C, strain vps35, active compounds read low 1.03 | locus YJL164C, strain tpk1, active compounds read low 1 | locus YJL166W, strain qcr8, active compounds read low 0.993 | locus YJL168C, strain set2, active compounds read low 1.01 | locus YJL187C, strain SWE1 (second series), active compounds read low 0.993 | locus YJL187C, strain SWE1, active compounds read low 1.01 | locus YJR066W, strain TOR1, active compounds read low 0.978
